Assay results published in PubChem BioAssay (NCATS).
Results filed as inconclusive are left out. Entries that show only a call come without a potency. Calls of active or inactive are those of the source. Calls come from the whole dose curve; as a rule, active = well fitted curve in the direction sought with a large enough effect; inconclusive = small, poorly fitted or top-dose-only effect, or another doubt; inactive = no such curve, though single readings can be large; an effect the other way counts as inactive or inconclusive.

Legend:
[1] = biological target: Aldehyde dehydrogenase, mitochondrial (Homo sapiens) (UniProt P05091); experiment: qHTS for Inhibitors of the Aldehyde Dehydrogenase Family (ALDH2) Primary screen (AID 2061308); note: nearly all actives have a fitted effect of over 55% in size
[2] = biological target: Retinaldehyde dehydrogenase 3 (Homo sapiens) (UniProt P47895); experiment: qHTS for Inhibitors of the Aldehyde Dehydrogenase Family (ALDH1A3) Primary screen (AID 2061315)
[3] = biological target: Aldehyde dehydrogenase 1A1 (Homo sapiens) (UniProt P00352); experiment: qHTS for Inhibitors of the Aldehyde Dehydrogenase Family (ALDH1A1) Confirmatory screens (AID 2061316); note: nearly all actives have a fitted effect of over 65% in size; note: potency is the fitted concentration of half-maximal effect

Row | Compound | Potency [1] | Potency [2] | Potency [3]
1 | CN(C)C/C=C/C(=O)Nc1cccc(C(=O)Nc2ccc(Nc3nccc(-c4cccnc4)n3)cc2)c1 | inactive | inactive | –
2 | Cc1cc(C)nc(NC(=S)N2CCN(c3cccc(C#N)c3)CC2)c1 | inactive | inactive | –
3 | CC(C)(C)n1nc(Cc2cccc([N+](=O)[O-])c2)c2c(N)ncnc21 | inactive | inactive | –
4 | Cc1ccc(NS(=O)(=O)c2ccc3c(c2)CCC(C)(C)O3)cc1C | inactive | inactive | –
5 | Cc1ccc(N2CCC(CNc3nc(-c4ccccc4C(C)C)ncc3F)CC2)cn1 | inactive | inactive | –
6 | Cc1cccc(CNc2ccnc(-c3ccccc3C)n2)c1 | inactive | inactive | –
7 | O=C1CCCC2=C1C(c1[nH]ncc1Cl)NC(=NCc1cccnc1)N2 (stereo unspecified) | inactive | inactive | –
8 | Cc1ccccc1C(=O)N1CCc2cc(-c3ccnc(NC(=O)Cc4ccccc4)n3)ccc21 | inactive | inactive | –
9 | COc1ccc([S+](=O)([O-])N2CCCN([S+](=O)([O-])c3ccc(OC)c(NC(C)=O)c3)CC2)cc1NC(C)=O | inactive | inactive | –
10 | C[C@@H]1COCCN1c1cc(C2(S(C)(=O)=O)CC2)nc(-c2cccc3[nH]ccc23)n1 | inactive | inactive | –
11 | COc1cccc(C2c3c(ncn(-c4ccccc4C(C)(C)C)c3=N)Oc3ccc4ccccc4c32)c1 (stereo unspecified) | inactive | inactive | –
12 | Cc1cc(NS(=O)(=O)c2ccc(NC(=O)Cc3ccc(Cl)c(Cl)c3)cc2)on1 | inactive | inactive | –
13 | Cc1ccccc1-c1ccc(NC(=O)c2cccs2)cn1 | inactive | inactive | –
14 | Fc1cc(Nc2nc(-c3ccncc3)nc3ccccc23)ccc1-c1cc(F)c(F)c(F)c1 | inactive | inactive | –
15 | COc1ccc(Nc2nn3c(=O)c4ccccc4nc3s2)cc1 | inactive | inactive | –
16 | O=C(Nc1ccccc1)c1cccs1 | inactive | inactive | –
17 | O=C(O)C[C@H]1CCC(=O)[C@@H]1C/C=C\CCO | inactive | inactive | –
18 | Cc1nc(-c2ccc(S(=O)(=O)Nc3ccc(C)c(C)c3)s2)cs1 | inactive | inactive | –
19 | O=C(O)Cc1cc(F)c(S(=O)(=O)N2CCN(S(=O)(=O)c3ccc4c(c3)OCCO4)CC2)cc1F | inactive | inactive | –
20 | Cc1nnc(-c2cnn(C)c2N)n1CCCc1ccccc1 | inactive | inactive | –
21 | CCN1CCN(C(=O)CCN(CC(C)C)c2nc(-c3cccs3)nc3ccccc23)CC1 | inactive | inactive | –
22 | C=C1C(=O)OC2/C=C(/C)C3=CC(=O)C(C)(CC(OC(=O)/C(C)=C/COC(C)=O)C12)O3 (stereo unspecified) | inactive | inactive | –

Row | Compound | Potency [1] | Potency [2] | Potency [3]
23 | O=C1CCc2cc(S(=O)(=O)Nc3cccc(Cl)c3)ccc2N1 | inactive | inactive | –
24 | Cc1ccc(S(=O)(=O)NC(N)=NCCC[C@@H](N)C(=O)Nc2cc(C(F)(F)F)ccc2Cl)cc1 | inactive | inactive | –
25 | O=C(/C=C/c1ccccc1Cl)Nc1cccc([S+](=O)([O-])Nc2ccccc2F)c1 | inactive | inactive | –
26 | Cn1cnc(CCNc2ncnc3ccc(-c4ccc5c(c4)OCO5)cc23)c1 | inactive | inactive | –
27 | Cc1cc(N[S+](=O)([O-])c2cc3c(cc2F)NC(=O)CC3)ccc1Br | inactive | inactive | –
28 | COc1ccc([C@H]2[C@H](c3ccccc3)C(=O)N2Cc2ccccc2)cc1COc1ccc(NC(C)=O)cc1 | inactive | inactive | –
29 | CCOc1ccc(CCNC(=O)Cc2ccccc2)cc1OCC | inactive | inactive | –
30 | CC(=O)N[C@H](C(=O)N[C@@H](C)C(=O)N[C@H](C#N)CC(=O)O)C(C)C | inactive | inactive | –
31 | O=C1CCCC2=C1C(c1[nH]ncc1Cl)NC(=NCCc1ccc(O)cc1)N2 (stereo unspecified) | inactive | inactive | –
32 | Cc1cnc(-c2ccccc2C(C)C)nc1NCc1cccs1 | inactive | inactive | –
33 | Cc1nc(N2CCOCC2)c2nc(-c3ccccc3)n(CCCN3CCCCC3C)c2n1 (stereo unspecified) | inactive | inactive | –
34 | Cc1ccc(S(=O)(=O)Nc2cnccc2C(=O)Nc2nc(-c3cccc(Cl)c3)cs2)cc1 | inactive | inactive | –
35 | Cc1ccc(S(=O)(=O)Nc2ccccc2C(=O)Nc2ccc(-c3ccccc3)nc2)cc1 | inactive | inactive | –
36 | CC(C)(C)OC(=O)Cc1nnc(C(C(=O)OCc2ccccc2)c2ccccc2)o1 (stereo unspecified) | inactive | inactive | –
37 | c1ccc(OCc2nnc3n2N=C(c2ccccc2)CS3)cc1 | inactive | inactive | –
38 | O=C(OCC#CCSc1nnc(-c2cccc3ccccc23)o1)c1ccc(F)c(F)c1 | inactive | inactive | –
39 | CC(C)CC(OC(=O)CNC(=O)c1ccccc1)C(=O)Nc1cc(C(F)(F)F)ccc1Cl (stereo unspecified) | inactive | inactive | –
40 | Cc1cnc(-c2ccccc2C(C)C)nc1NCc1ccc(C(N)=O)cc1 | inactive | inactive | –
41 | CCC(Nc1ncnc2ccc(-c3c(C)noc3C)cc12)c1ccccc1 (stereo unspecified) | inactive | inactive | –
42 | COc1ccc2nc(-c3ccccc3OC)sc2c1 | inactive | inactive | –
43 | CCOC(=O)C1CCN(C(=O)C(C)(C)NC(=O)Nc2ccc(C#N)cc2)CC1 | inactive | inactive | –
44 | COc1cccc(-c2ccc3ncnc(NCc4cc(C)cs4)c3c2)c1 | inactive | inactive | –

Row | Compound | Potency [1] | Potency [2] | Potency [3]
45 | Cc1ccc(C(=O)Nc2ccc(S(=O)(=O)Nc3nccs3)cc2)cc1C | inactive | inactive | –
46 | Cc1ccccc1C(=O)N1CCc2cc(-c3nc(NC(=O)Cc4ccc5c(c4)OCCO5)sc3C)ccc21 | inactive | inactive | –
47 | CCc1c(C)nc2cc(-c3ccc(OC)c(OC)c3)nn2c1N1CCCC1 | inactive | inactive | –
48 | Cc1sc(NC(=O)Cc2ccc3c(c2)OCO3)nc1-c1ccc2c(c1)CCN2C(=O)C1CCCCC1 | inactive | inactive | –
49 | Cc1cc(C)n2ncc(C(=O)Nc3ccccc3C)c2n1 | inactive | inactive | –
50 | Cc1ccnc(NC(=S)N2CCC(Nc3cccc(C(F)(F)F)c3)CC2)c1 | inactive | inactive | –
51 | Cc1nnc(-c2cnn(C)c2N)o1 | inactive | inactive | –
52 | Oc1cc(Nc2ccncc2)cc2cccnc12 | inactive | inactive | –
53 | C=C(C)C(=O)OC1CC2(C)OC(=CC2=O)C(=C)CC2OC(=O)C(COC)C12 (stereo unspecified) | inactive | inactive | –
54 | O=C1CCC2=C1C1(CCCC1)N=C(Nc1nc3ccccc3o1)N2 | inactive | inactive | –
55 | Cc1cc(NS(=O)(=O)c2ccc(C(=O)NCc3ccc(Cl)c(Cl)c3)cc2)no1 | inactive | inactive | –
56 | O=c1c2ccccc2nc2sc(Nc3cccc(N4CCN5CCCCC5C4)c3)nn12 (stereo unspecified) | inactive | inactive | –
57 | CN(Cc1nccs1)S(=O)(=O)c1ccc(Nc2nc(-c3ccccc3)cs2)cc1 | inactive | inactive | –
58 | Nc1cccc(-c2ccc(NC(=O)c3cccs3)cn2)c1 | inactive | inactive | –
59 | CC(=O)NC(c1cc(F)c2cccnc2c1O)C(C)C (stereo unspecified) | inactive | inactive | –
60 | O=C1CCCC2=C1C1(CCCC1)N=C(Nc1nc3cc4ccccc4cc3o1)N2 | inactive | inactive | –
61 | O=S(=O)(c1ccc2c(c1)OCCO2)N1CCN(S(=O)(=O)c2c(Cl)cc(C(F)(F)F)cc2Cl)CC1 | inactive | inactive | –
62 | Cc1ccc(-c2nccc(=O)n2C(C)C(=O)NCCc2ccccc2)cc1 (stereo unspecified) | inactive | inactive | –
63 | CCNC(=O)c1ccc(-c2ccc3ncnc(NCc4ccc(C)o4)c3c2)o1 | inactive | inactive | –
64 | CCOC(=O)C1CCN(C(=O)C2(NC(=O)Nc3ccccc3Cl)CC2)CC1 | inactive | inactive | –
65 | Cc1nc(NC2CCCCC2)c2nc(-c3ccccc3)n(CCN3CCCC3)c2n1 | inactive | inactive | –
66 | Cc1ccc(CNc2ncnc3ccc(-c4sc(C)nc4C)cc23)o1 | inactive | inactive | 15.9 µM (active)

Row | Compound | Potency [1] | Potency [2] | Potency [3]
67 | Cn1nnnc1Sc1ncnc2scc(-c3cccc(N)c3)c12 | inactive | inactive | 22.5 µM (active)
68 | O=C1CCCC2=C1C(c1[nH]ncc1Cl)N=C(Nc1nc3cc(Br)ccc3o1)N2 (stereo unspecified) | inactive | inactive | –
69 | CN1CCN(C(=O)c2ccc(-c3cnc4c(O)ccc(C(=O)O)c4c3)cc2)CC1 | inactive | inactive | inactive
70 | Cc1cc2c(s1)c1cnn(Cc3c(C)cc(F)cc3C)c(=O)c1n2C | inactive | inactive | –
71 | Cc1cc2c(s1)c1cnn(Cc3c(F)ccc(C)c3F)c(=O)c1n2C | inactive | inactive | –
72 | Cn1cccc1CN=C1NC2=C(C(=O)CCC2)C(c2[nH]ncc2Cl)N1 (stereo unspecified) | inactive | inactive | –
73 | N#Cc1cc(NC(=O)Nc2nnc(-c3ccncc3)s2)ccc1F | inactive | inactive | –
74 | O=C1Nc2ccccc2C12CC2c1cc(Cl)c(O)c(Cl)c1 (stereo unspecified) | inactive | inactive | inactive
75 | Cc1ccc(NC(=O)c2cnn3c(C)cc(C)nc23)c(C)c1 | inactive | inactive | –
76 | Cc1c(C(=O)OCC(C)(C)C)[nH]c2c1C(=O)CC(c1ccco1)C2 (stereo unspecified) | inactive | inactive | 0.896 µM (active)
77 | CCOc1ccc(C(=O)Oc2ccc(-c3nc4ccccc4[nH]3)cc2)cc1[N+](=O)[O-] | inactive | inactive | –
78 | Fc1ccc(NC(=S)Nc2nnc(-c3ccncc3)s2)cc1C(F)(F)F | inactive | inactive | 5.04 µM (active)
79 | Cc1ccc(-c2cc(C(=O)Nc3ccccc3C)c3ccccc3n2)cc1C | inactive | inactive | –
80 | Cc1cc2c(s1)c1cnn(Cc3ccccc3Cl)c(=O)c1n2C | inactive | inactive | –
81 | CCNc1cccc(S(=O)(=O)N2CCCN(S(=O)(=O)c3ccc4c(c3)OCCO4)CC2)c1 | inactive | inactive | –
82 | Cc1ccc(N[S+](=O)([O-])c2cc3c(cc2NC2CC2)NC(=O)CC3)cc1C | inactive | inactive | 28.3 µM (active)
83 | CCOc1ccc(CCNC(=O)c2cc3ccccc3n2Cc2cc(C)cc(C)n2)cc1OCC | inactive | inactive | –
84 | Cc1cc(-c2ccccc2)nc2c(C(=O)Nc3ccc(Cl)c(Cl)c3)cnn12 | inactive | inactive | –
85 | CN(C)c1cccc(N2CCN(c3nn4c(=O)c5ccccc5nc4s3)CC2)c1 | inactive | inactive | 10.1 µM (active)
86 | COc1ccc(NC(=O)c2[nH]c(C)c(C(C)=O)c2C)cc1S(=O)(=O)Nc1ccc(C#N)cc1 | inactive | inactive | 11.3 µM (active)
